Drawing on PubChem BioAssay (Tox21), this text covers Potency, max response and activity change, positive = activation for seven molecules.

Experiment [1] in a line: qHTS assay to identify small molecule agonists of the hypoxia (HIF-1) signaling pathway - cell viability counter screen (AID 1224844; calls by dose curve; also: nearly all actives have a fitted effect of over 50% in size). In outline: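 HRE-bla ME-180 cells, 2,000/well in 0.5% dialyzed FBS medium, treated 17 h at 37C with compounds. Viability read in the same wells as the bla reporter, by CellTiter-Glo luminescence after 30 min at room temperature.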
A general note: Quantitative high-throughput screening tests each substance at several concentrations.

Experiment [2] can be described thus: qHTS assay to identify small molecule agonists of H2AX (AID 1224845; active = well fitted activation curve with a large enough effect in the signal ratio in the repeat runs, not every such curve was filed as active; the % refers to the signal ratio). In outline:
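Wild-type CHO-K1 cells, plated overnight, exposed 3hr at 37C to 15 concentrations (0.76% DMSO final). Lysed, then HTRF anti-pH2AX (S139) cryptate and anti-H2AX-d2 antibodies, 24 hr room temperature; 665/620 nm emission read.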

Experiment [3] can be described thus: qHTS assay to identify small molecule agonists of the hypoxia (HIF-1) signaling pathway (AID 1224846; active = well fitted activation curve with a large enough effect in the signal ratio in the repeat runs, not every such curve was filed as active; the % refers to the signal ratio; also: potency is read from the fitted curve at half-maximal effect). In short, it runs like this:
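HRE-bla ME-180 beta-lactamase reporter cells in medium with 0.5% dialyzed FBS, pre-incubated 5 h then exposed to compounds 17 h at 37C, 5% CO2; reporter induction read with CCF4-AM FRET substrate.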

The nature of experiment [4]: qHTS assay to identify small molecule agonists of H2AX - cell viability counter screen (AID 1224847; calls by dose curve; also: nearly all actives have a fitted effect of over 30% in size; also: potency is read from the fitted curve at half-maximal effect). In outline:
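Read-out: CellTiter-Glo luminescence, 30 min RT. Cells: wild-type CHO-K1, 1000/well, 10% FBS, plated overnight at 37C. Treatment: 15 concentrations, 3 hr, 37C, 0.76% DMSO.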

Experiment [5] is described as follows: qHTS RealTime-Glo MT Cell Viability Assay in HepG2 cells - 24 hour (AID 1224867). Also: nearly all actives have a fitted effect of over 50% in size. In outline:
(§1)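 HepG2 cells (600/well) were dispensed with RealTime-Glo reagents, incubated 5 h at 37 °C, then treated with compounds in DMSO for up to 40 h. Nonlytic NanoLuc luminescence reflecting viable cells was read at each stated time point.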

Experiment [6] is described as follows: qHTS RealTime-Glo MT Cell Viability Assay in HEK293 cells - 32 hour (AID 1224868). Also: top concentration of the series differs between compounds; nearly all actives have a fitted effect of over 50% in size. In short, it runs like this: (§2)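 HEK293 cells seeded with NanoLuc/prosubstrate reagent, rested 5 h at 37 C, then dosed and kept at 37 C up to 40 h. Nonlytic real-time luminescence from viable cells read at 0, 8, 16, 24, 32 and 40 h.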
Experiment [7] is described as follows: A CellTox Green Cytotoxicity Assay to monitor cytotoxicity in HEK293 cells - 0 hour (AID 1224869). Also: nearly all actives have a fitted effect of over 50% in size. In short, it runs like this:
(§3)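 HEK293 cells, 600/well, were preincubated 5 hours and then exposed to compounds at 37 C for up to 40 hours. A cell-impermeant cyanine dye staining dead-cell DNA was read by fluorescence at 0, 8, 16, 24, 32 and 40 h time points.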

A short description of experiment [8]: qHTS RealTime-Glo MT Cell Viability Assay in HepG2 cells - 40 hour (AID 1224870). Also: nearly all actives have a fitted effect of over 50% in size. In outline:
(§4)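 HepG2 cells (600/well) mixed with RealTime-Glo MT reagent, settled 5 h at 37 C/5% CO2 before compound addition. Nonlytic NanoLuc luminescence from viable-cell prosubstrate reduction read repeatedly during 40 h treatment at 37 C.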

Experiment [9] can be described thus: A CellTox Green Cytotoxicity Assay to monitor cytotoxicity in HEK293 cells - 40 hour (AID 1224871). Also: nearly all actives have a fitted effect of over 45% in size. In outline: as §3
Experiment [10] in a line: qHTS RealTime-Glo MT Cell Viability Assay in HEK293 cells - 16 hour (AID 1224872). In short, it runs like this: as §2
Experiment [11] can be described thus: qHTS RealTime-Glo MT Cell Viability Assay in HepG2 cells - 8 hour (AID 1224873). Also: nearly all actives have a fitted effect of over 55% in size. In outline:
as §4

The nature of experiment [12]: qHTS RealTime-Glo MT Cell Viability Assay in HEK293 cells - 40 hour (AID 1224874). Also: nearly all actives have a fitted effect of over 50% in size. Particulars: RealTime-Glo luminescence; max response: active compounds read low. In short, it runs like this:
(§5)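 600 cells/well were plated with the nonlytic NanoLuc/prosubstrate reagent, pre-incubated 5 h, then given 23 nL of compound in DMSO. Incubation at 37 C for 40 h, with luminescence from viable-cell-reduced substrate read repeatedly from 0 h.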

The nature of experiment [13]: A CellTox Green Cytotoxicity Assay to monitor cytotoxicity in HEK293 cells - 24 hour (AID 1224875). Also: nearly all actives have a fitted effect of over 45% in size. In short, it runs like this:
as §3

Experiment [14] can be described thus: A CellTox Green Cytotoxicity Assay to monitor cytotoxicity in HepG2 cells - 16 hour (AID 1224876). Also: nearly all actives have a fitted effect of over 45% in size. In short, it runs like this: (§6)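 HepG2 cells, 600/well, preincubated 5 h with CellTox Green dye, then exposed to Tox21 compounds in DMSO at 37 C for up to 40 h. Dead-cell DNA fluorescence read at the indicated time point.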
A short description of experiment [15]: qHTS RealTime-Glo MT Cell Viability Assay in HepG2 cells - 32 hour (AID 1224877). Also: nearly all actives have a fitted effect of over 55% in size. In outline: as §1
Experiment [16] can be described thus: A CellTox Green Cytotoxicity Assay to monitor cytotoxicity in HepG2 cells - 24 hour (AID 1224878). Also: nearly all actives have a fitted effect of over 45% in size. In short, it runs like this:
as §6

A short description of experiment [17]: A CellTox Green Cytotoxicity Assay to monitor cytotoxicity in HepG2 cells - 40 hour (AID 1224879). Also: nearly all actives have a fitted effect of over 40% in size. In short, it runs like this:
as §6

Experiment [18] is described as follows: qHTS RealTime-Glo MT Cell Viability Assay in HEK293 cells - 0 hour (AID 1224880). In outline: as §5
A short description of experiment [19]: qHTS assay to identify small molecule antagonists of the estrogen related receptor (ERR) signaling pathway from Tox21 library (AID 1224848). Also: nearly all actives have a fitted effect of over 50% in size. In short, it runs like this:
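ERR reporter cell line (from NTP) seeded 2,000 cells/well, rested 6 h at 37 C/5% CO2, then pin-dosed with compounds in DMSO. After 18 h at 37 C, ONE-Glo added; luminescence read after 30 min at room temperature.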

Experiment [20] is described as follows: qHTS assay to identify small molecule agonists of the estrogen related receptor (ERR) signaling pathway from Tox21 library (AID 1224849; calls by dose curve; also: nearly all actives have a fitted effect of over 15% in size). Particulars: ERR reporter cell line, ONE-Glo luciferase, 18 h; at 92.4 µM (top of the series) unless noted. In short, it runs like this: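 ERR reporter cells (NTP line) pre-incubated 6 hours at 37 C, then exposed to compounds for 18 hours at 37 C. ONE-Glo luciferase luminescence was read after 30 minutes at room temperature.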

The structures appear in SMILES notation. Unmarked numbers belong to inactive results. Results filed as inconclusive are left out. Activity calls are given as the source filed them. Unless noted, calls follow the shape of the dose curve; as a rule, active = well fitted curve in the direction sought with a large enough effect in the repeat runs; inconclusive = weak or mixed curves; inactive = no such curve, though single readings can be large; an effect the other way counts as inactive or inconclusive.
% is scaled to controls: 0 for no effect and ±100 for the full control effect.

In the case of `CC(=O)[O-].CC(=O)[O-].[Co+2]`, the Potency entry in [1], in experiment [2], in experiment [4], in experiment [5], in [6] and in experiment [7] was “inactive” each time. The Potency entry in [8], in [9], in [10], in [11], in [13] and in experiment [14] was “inactive” in each case. Further, the Potency result in [15], in experiment [16], in experiment [17] and in [18] was “inactive” in each case. Also, in experiment [3], the Potency is 21.9 µM (active). Besides, the max response in [12] is 8.26%.

Consider `ClSC(Cl)(Cl)Cl`, for which the Potency entry in [1], in experiment [2], in experiment [3], in [4], in experiment [19] and in experiment [5] was “inactive” in each case. The Potency entry in [6], in [7], in experiment [8], in experiment [9], in experiment [10] and in experiment [11] was “inactive” each time. The Potency entry in experiment [13], in experiment [14], in experiment [15], in experiment [17] and in experiment [18] was “inactive” in each case. The activity change, positive = activation in experiment [20] is 1.32%. The max response in experiment [12] was 0.633%.

As for `CN=C=O`, the Potency result in [1], in experiment [2], in [3], in [4], in experiment [19] and in experiment [5] was “inactive” in each case. The Potency result in [6], in [7], in [9], in experiment [11], in [13] and in [14] was “inactive” throughout. Further, the Potency entry in experiment [15], in experiment [16], in [17] and in experiment [18] was “inactive” each time. Also, the activity change, positive = activation in [20] is 0.484%.

As to `CCOP(=S)(OCC)Oc1cc(C)nc(N(CC)CC)n1`, the Potency entry in [1], in [2], in experiment [3], in experiment [4], in experiment [5] and in experiment [6] was “inactive” each time. Besides, the Potency result in experiment [7], in experiment [8], in experiment [9], in [10], in experiment [11] and in experiment [13] was “inactive” throughout. Also, the Potency entry in experiment [14], in [15], in experiment [16], in [17] and in experiment [18] was “inactive” in each case. The activity change, positive = activation in [20] is -21.1%. In addition, in experiment [12], the max response is 2.8%.

`[O-][Cl+3]([O-])([O-])O`: the Potency entry in experiment [1], in [2], in experiment [3], in experiment [4], in experiment [5] and in [6] was “inactive” each time. Moreover, the Potency result in [7], in [8], in [9], in experiment [10], in experiment [11] and in experiment [13] was “inactive” throughout. The Potency result in experiment [14], in experiment [15], in experiment [16], in experiment [17] and in experiment [18] was “inactive” each time. Besides, the max response in [12] was 7.85%.

As for `Oc1ccc(Cl)c(Cl)c1`, the Potency result in experiment [1], in experiment [2], in experiment [3], in experiment [5], in experiment [7] and in experiment [9] was “inactive” each time. In addition, the Potency result in [10], in experiment [11], in [13], in experiment [14], in experiment [15] and in [16] was “inactive” each time. The Potency entry in experiment [17] is “inactive”. Moreover, the Potency in experiment [4] is 49.7 µM (active). Moreover, the activity change, positive = activation in [20] was -11.7%.

On to `Nc1cc(Cl)ccc1Cl`, for which the Potency result in [1], in experiment [2], in experiment [3], in experiment [4], in experiment [19] and in [5] was “inactive” each time. In addition, the Potency entry in [6], in [7], in experiment [8], in [9], in experiment [10] and in experiment [11] was “inactive” in each case. Moreover, the Potency entry in experiment [13], in experiment [14], in [15], in experiment [16], in [17] and in [18] was “inactive” each time. Further, in experiment [20], the activity change, positive = activation was -0.0267%. Besides, the max response in [12] was 22.7%.
